# Results reported in the supplement of paper PMC10933113.
# ± gives the uncertainty stated by the source.
# Test system: THP-1
# Test: CD86 surface expression induction over DMSO control (% over DMSO); higher = stronger dendritic cell activation
# Settings: exposure time: 24 h
# Experimental: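 hCLAT-like CD54 and CD86 surface expression on THP1 cells after 24 h exposure at a single concentration (highest non-cytotoxic concentration, or 100-200 µM if not cytotoxic). Flow cytometry (iQue) was run on 5,000 live cells.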
row,Compound,CD86 surface expression induction
1,"Nc1ccc(Nc2ccccc2)cc1 [N-Phenyl-1,4-benzenediamine] (200 µM)",44.2 ± 39
2,CCCCCCCCCCCCO [1-Dodecanol] (100 µM),21.8 ± 27
3,CCCCCCCCCCCCOCCO [2-(Dodecyloxy)ethanol] (200 µM),57 ± 59
4,O=C(O)Cn1c(C(=O)Nc2nc(-c3ccccc3Cl)cs2)cc2ccccc21 [Lintitript] (100 µM),-2.3 ± 0.27
5,C=C(C)C(=O)Nc1ccc(Cl)c(Cl)c1 [Chloranocryl] (100 µM),-22.2 ± 23
6,CCCSS/C(CCO)=C(/C)N(C=O)Cc1cnc(C)nc1N [Prosultiamine] (10 µM),-13 ± 4.4
7,"Nc1nnc(-c2ccc([N+](=O)[O-])o2)o1 [2-Amino-5-(5-nitro-2-furyl)-1,3,4-oxadiazole] (10 µM)",-2.6 ± 2.1
8,c1ccc(CCNc2nc(-c3ccccc3)cs2)cc1 [Fanetizole] (200 µM),-6.54 ± 1.4
9,O=C(O)c1cn(C2CC2)c2cc(N3CCNCC3)c(F)cc2c1=O [Ciprofloxacin] (100 µM),-5.55 ± 6.9
10,Cc1ccc2c(c1[N+](=O)[O-])C(=O)c1ccccc1C2=O [2-Methyl-1-nitroanthraquinone] (10 µM),7.64 ± 3.5
11,CC(C)(C)c1cc(O)ccc1O [tert-Butylhydroquinone] (100 µM),66.8 ± 57
12,COc1cc(C(C)C)c2c(c1)S(=O)(=O)N(COc1cc(=O)n3cccc(OCCN4CCCCC4)c3n1)C2=O (100 µM),117 ± 98
13,O=c1n(CC2CO2)c(=O)n(CC2CO2)c(=O)n1CC1CO1 (stereo not given) [Triglycidyl isocyanurate] (10 µM),0.85 ± 1.2
14,O=C1c2cccc(O)c2C(=O)c2c(O)cccc21 [Danthron] (100 µM),6.93 ± 0.81
15,O=CC(=O)c1ccccc1 [Phenyl glyoxal] (100 µM),4.41 ± 2
16,Cc1c(C)n(Cc2ccccc2)c2ccc(C(=O)OCCN(C)C)cc12 [Indocate] (200 µM),67.3 ± 61
17,O=[N+]([O-])c1cc(N(CCO)CCO)ccc1NCCO (200 µM),-7.47 ± 11
18,O=C(NS(=O)(=O)/C=C/c1ccccc1)c1ccc(F)cc1Cl (200 µM),-3.08 ± 4.4
19,CCCCOCCOCCOCCO [2-[2-(2-Butoxyethoxy)ethoxy]ethanol] (115 µM),12.7 ± 12
20,O=c1cc(-c2ccccc2)oc2cc(O)cc(O)c12 [Chrysin] (100 µM),38.2 ± 51

row,Compound,CD86 surface expression induction
1,O=C(Nc1ccccc1)c1cc(Cl)ccc1O [5-Chlorosalicylanilide] (10 µM),-11.7 ± 12
2,"O=[N+]([O-])c1cc(Cl)c(Cl)c(Cl)c1Cl [2,3,4,5-Tetrachloronitrobenzene] (10 µM)",-3.95 ± 2.5
3,COc1ccc(C(=O)/C(Br)=C\C(=O)O)cc1 [Cytembena] (200 µM),32 ± 49
4,O=C(Oc1ccccc1)c1cccc(C(=O)Oc2ccccc2)c1 [Diphenyl isophthalate] (200 µM),1.84 ± 5.6
5,COc1cccc2c1C(=O)c1c(O)c3c(c(O)c1C2=O)C[C@@](O)(C(=O)CO)C[C@@H]3O[C@H]1C[C@H](N)[C@H](O[C@@H]2CCCCO2)[C@H](C)O1 [Pirarubicin*] (10 µM),324 ± 3.3
6,CC(C)CCCCCCCOC(=O)c1ccc(C(=O)OCCCCCCCC(C)C)c(C(=O)OCCCCCCCC(C)C)c1 [Triisodecyl trimellitate] (163 µM),-10.7 ± 1.8
7,Nc1ncn([C@@H]2O[C@H](CO)[C@@H](O)[C@H]2O)c(=O)n1 [5-Azacytidine] (10 µM),-17.2 ± 5.3
8,CCC(=O)C=Cc1ccc(OC)cc1 [1-(4-Methoxyphenyl)-1-pentene-3-one] (200 µM),6.83 ± 10
9,CC(C)C[C@H](NC(=O)[C@H](Cc1ccccc1)NC(=O)c1cnccn1)B(O)O [Bortezomib] (10 µM),107 ± 8.1
10,COc1ccc2cc(CCC(C)=O)ccc2c1 [Nabumetone] (100 µM),-3.23 ± 4.6
11,C=C1CC[C@H](O)C/C1=C/C=C1\CCC[C@]2(C)[C@@H]([C@H](C)/C=C/[C@H](C)C(C)C)CC[C@@H]12 [Ergocalciferol*] (100 µM),74 ± 130
12,O=C(N/N=C/c1ccccc1O)c1ccncc1 [Salinazid] (10 µM),7.77 ± 2.8
13,CCCCCOc1ccccc1/C(=C\SC)n1ccnc1 [Neticonazole] (100 µM),38.9 ± 22
14,"O=C(O)c1cc(O)c2ccccc2c1O [1,4-dihydroxy-2-naphthoic acid*] (10 µM)",290 ± 51
15,"CC(C)=CCC/C(C)=C\CO [(2Z)-3,7-Dimethylocta-2,6-dien-1-ol] (200 µM)",6.83 ± 19
16,COc1cccc2c1C(=O)c1c(O)c3c(c(O)c1C2=O)C[C@@](O)(C(=O)CO)C[C@@H]3O[C@H]1C[C@H](N)[C@H](O)[C@H](C)O1 [Doxorubicin*] (10 µM),218 ± 96
17,CC(C)NC(=O)c1ccc(C=O)cc1 [N-isopropyl-4-formylbenzamide] (100 µM),-3.04 ± 5.2
18,COC(=O)Nc1nc2cc([S+]([O-])c3ccccc3)ccc2[nH]1 (stereo not given) [Oxfendazole] (100 µM),13.3 ± 2.3
19,"c1ccc(-c2ccccn2)nc1 [2,2'-Dipyridyl] (200 µM)",0.3 ± 28
20,"CC(C)c1ccc2cc(C(C)C)ccc2c1 [2,6-Diisopropylnaphthalene] (200 µM)",18.9 ± 22
